# Values joined by “and” are separate entries in the source; they are usually repeats but may differ in a detail not shown here. Identical values can stand only once. Whole data set: some 2,900 compounds, median “NF-kB SEAP reporter activity, fold change vs agonist alone” near 0.99, cut for the highest 2% near 2.6. What follows is part of a selection rich in the highest values, with near analogues and random picks from the rest.
# Key:
# RAW-Dual [1] = test: NF-kB SEAP reporter activity, fold change vs agonist alone; higher = enhanced NF-kB activity; details: cytotoxicity flag (confluency mask): not cytotoxic
# Method in brief: (§1)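 RAW-Dual macrophages (50,000 cells/well in DMEM, 384-well plates) received 50 nL of library stock by pin tool, then a PRR agonist 1 h later, and were kept at 37 °C, 5% CO2. After 20 hours, supernatant was read for IRF by QuantiLuc luminescence and for NF-κB by QuantiBlue absorbance at 620 nm. Reporter activity is fold change over agonist-alone wells. Cytotoxic wells had IncuCyte confluency below 70% of agonist controls in both mask sets.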
# RAW-Dual [2] = test: NF-kB SEAP reporter activity, fold change vs agonist alone; cytotoxicity flag (confluency mask): not cytotoxic; higher = enhanced NF-kB activity
# Method in brief: as §1
# [3] = library stock concentration (final ~1000-fold dilution): 10 mM, agonist: Imiquimod (TLR7) […]
# [4] = agonist: ODN 1826 (TLR9) 0.5 ug/mL
# [5] = agonist: Pam2CSK4 (TLR2/6) 0.1 ug/mL
# [6] = agonist: Pam3CSK4 (TLR2/1) 0.1 ug/mL
# [7] = library stock concentration (final ~1000-fold dilution): 10 mM, agonist: MPLA (TLR4) […]
structure (smiles),measurement,setting,value
CC(C)(C)C(=O)Oc1ccc(S(=O)(=O)Nc2ccccc2C(=O)NCC(=O)O)cc1,NF-kB SEAP reporter activity,RAW-Dual [1]; [3],0.966
O=C(O)CSc1nnc(Br)n1-c1ccc(C2CC2)c2ccccc12 (library stock concentration (final ~1000-fold dilution): 10 mM),NF-kB SEAP reporter activity,RAW-Dual [2]; agonist: LPS (TLR4) 0.1 ug/mL,1.32
same,NF-kB SEAP reporter activity,RAW-Dual [2]; [4],1.01
same,NF-kB SEAP reporter activity,RAW-Dual [2]; [5],1.24
same,NF-kB SEAP reporter activity,RAW-Dual [2]; [6],1.18
CC(C)(C)C(=O)Oc1ccc(S(=O)(=O)Nc2ccccc2C(=O)NCC(=O)O)cc1 (library stock concentration (final ~1000-fold dilution): 10 mM),NF-kB SEAP reporter activity,RAW-Dual [2]; agonist: LPS (TLR4) 0.1 ug/mL,1.36 and 1.08
same,NF-kB SEAP reporter activity,RAW-Dual [2]; [4],0.906 and 0.939
same,NF-kB SEAP reporter activity,RAW-Dual [2]; [5],1.39 and 1
same,NF-kB SEAP reporter activity,RAW-Dual [2]; [6],0.652 and 1.02
CSCCNc1nc(SCCC(F)(F)F)nc2c1ncn2C1OC(COP(=O)(O)OP(=O)(O)C(Cl)(Cl)P(=O)(O)O)C(O)C1O (configuration not stated),NF-kB SEAP reporter activity,"RAW-Dual [1]; library stock concentration (final ~1000-fold dilution): 10 mM water, agonist: Imiquimod (TLR7) […]",0.972
same,NF-kB SEAP reporter activity,"RAW-Dual [1]; library stock concentration (final ~1000-fold dilution): 10 mM water, agonist: MPLA (TLR4) […]",1.04
CSCCNc1nc(SCCC(F)(F)F)nc2c1ncn2C1OC(COP(=O)(O)OP(=O)(O)C(Cl)(Cl)P(=O)(O)O)C(O)C1O (configuration not stated) (library stock concentration (final ~1000-fold dilution): 10 mM water),NF-kB SEAP reporter activity,RAW-Dual [2]; agonist: LPS (TLR4) 0.1 ug/mL,1.15
same,NF-kB SEAP reporter activity,RAW-Dual [2]; [4],1.26
same,NF-kB SEAP reporter activity,RAW-Dual [2]; [5],1.18
same,NF-kB SEAP reporter activity,RAW-Dual [2]; [6],0.935
CCC1OC(=O)C(C)C(OC2CC(C)(OC)C(O)C(C)O2)C(C)C(OC2OC(C)CC(N(C)C)C2O)C(C)(O)CC(C)C(=O)C(C)C(O)C1(C)O.N#CS (configuration not stated),NF-kB SEAP reporter activity,RAW-Dual [1]; [7],1.07
CCC1OC(=O)C(C)C(OC2CC(C)(OC)C(O)C(C)O2)C(C)C(OC2OC(C)CC(N(C)C)C2O)C(C)(O)CC(C)C(=O)C(C)C(O)C1(C)O.N#CS (configuration not stated) (library stock concentration (final ~1000-fold dilution): 10 mM),NF-kB SEAP reporter activity,RAW-Dual [2]; agonist: LPS (TLR4) 0.1 ug/mL,1.06
same,NF-kB SEAP reporter activity,RAW-Dual [2]; [4],0.88
same,NF-kB SEAP reporter activity,RAW-Dual [2]; [5],1.07
same,NF-kB SEAP reporter activity,RAW-Dual [2]; [6],1.08
COc1cc(CCC(O)CC(O)CCc2ccc(O)c(OC)c2)ccc1O (configuration not stated),NF-kB SEAP reporter activity,RAW-Dual [1]; [3],1.04
same,NF-kB SEAP reporter activity,RAW-Dual [1]; [7],1.05
COc1cc(CCC(O)CC(O)CCc2ccc(O)c(OC)c2)ccc1O (configuration not stated) (library stock concentration (final ~1000-fold dilution): 10 mM),NF-kB SEAP reporter activity,RAW-Dual [2]; agonist: LPS (TLR4) 0.1 ug/mL,1.41
same,NF-kB SEAP reporter activity,RAW-Dual [2]; [4],1.15
same,NF-kB SEAP reporter activity,RAW-Dual [2]; [5],1.08
same,NF-kB SEAP reporter activity,RAW-Dual [2]; [6],1.06
COC1=CC(c2cc3ccccc3[nH]2)=N/C1=C\c1[nH]c(C)cc1C.CS(=O)(=O)O (library stock concentration (final ~1000-fold dilution): 10 mM),NF-kB SEAP reporter activity,RAW-Dual [2]; agonist: LPS (TLR4) 0.1 ug/mL,8.62
same,NF-kB SEAP reporter activity,RAW-Dual [2]; [4],1.9
same,NF-kB SEAP reporter activity,RAW-Dual [2]; [5],2.55
same,NF-kB SEAP reporter activity,RAW-Dual [2]; [6],3.87
COC1=CC(c2cc3ccccc3[nH]2)=N/C1=C\c1[nH]c(C)cc1C.CS(=O)(=O)O,NF-kB SEAP reporter activity,RAW-Dual [1]; [3],1.4
same,NF-kB SEAP reporter activity,RAW-Dual [1]; [7],2.78
CCOC(=O)COc1ccc(/C=C2\SC(=S)NC2=O)cc1OC (library stock concentration (final ~1000-fold dilution): 10 mM),NF-kB SEAP reporter activity,RAW-Dual [2]; agonist: LPS (TLR4) 0.1 ug/mL,1.04
same,NF-kB SEAP reporter activity,RAW-Dual [2]; [4],0.889
same,NF-kB SEAP reporter activity,RAW-Dual [2]; [5],0.889
same,NF-kB SEAP reporter activity,RAW-Dual [2]; [6],1.1
CCOC(=O)COc1ccc(/C=C2\SC(=S)NC2=O)cc1OC,NF-kB SEAP reporter activity,RAW-Dual [1]; [3],0.985
same,NF-kB SEAP reporter activity,RAW-Dual [1]; [7],1.1
CCOC(=O)C1=CCCCC1S(=O)(=O)Nc1ccc(F)cc1Cl (configuration not stated),NF-kB SEAP reporter activity,"RAW-Dual [1]; library stock concentration (final ~1000-fold dilution): .1 mM, agonist: Imiquimod (TLR7) […]",1.2
same,NF-kB SEAP reporter activity,"RAW-Dual [1]; library stock concentration (final ~1000-fold dilution): .1 mM, agonist: MPLA (TLR4) […]",0.252
CCOC(=O)C1=CCCCC1S(=O)(=O)Nc1ccc(F)cc1Cl (configuration not stated) (library stock concentration (final ~1000-fold dilution): .1 mM),NF-kB SEAP reporter activity,RAW-Dual [2]; agonist: LPS (TLR4) 0.1 ug/mL,0.288
same,NF-kB SEAP reporter activity,RAW-Dual [2]; [4],1.09
same,NF-kB SEAP reporter activity,RAW-Dual [2]; [5],1.36
same,NF-kB SEAP reporter activity,RAW-Dual [2]; [6],1.39
CS(=O)(=O)O.CS(=O)(=O)O.N=C(N)Nc1ccc(C(=O)Oc2ccc3cc(C(=N)N)ccc3c2)cc1,NF-kB SEAP reporter activity,RAW-Dual [1]; [3],1.01
same,NF-kB SEAP reporter activity,RAW-Dual [1]; [7],1.02
CS(=O)(=O)O.CS(=O)(=O)O.N=C(N)Nc1ccc(C(=O)Oc2ccc3cc(C(=N)N)ccc3c2)cc1 (library stock concentration (final ~1000-fold dilution): 10 mM),NF-kB SEAP reporter activity,RAW-Dual [2]; agonist: LPS (TLR4) 0.1 ug/mL,1.08
same,NF-kB SEAP reporter activity,RAW-Dual [2]; [4],1.05
same,NF-kB SEAP reporter activity,RAW-Dual [2]; [5],1.02
same,NF-kB SEAP reporter activity,RAW-Dual [2]; [6],0.924
N=C(N)c1ccc(OCCCCCOc2ccc(C(=N)N)cc2)cc1.O=S(=O)(O)CCO.O=S(=O)(O)CCO,NF-kB SEAP reporter activity,RAW-Dual [1]; [3],1.39
same,NF-kB SEAP reporter activity,RAW-Dual [1]; [7],1.89
NC(=O)c1ccc(OCCCN2CC3CCCC3C2)cc1 (configuration not stated) (library stock concentration (final ~1000-fold dilution): 10 mM),NF-kB SEAP reporter activity,RAW-Dual [2]; agonist: LPS (TLR4) 0.1 ug/mL,0.976
same,NF-kB SEAP reporter activity,RAW-Dual [2]; [4],0.696
same,NF-kB SEAP reporter activity,RAW-Dual [2]; [5],0.926
same,NF-kB SEAP reporter activity,RAW-Dual [2]; [6],1.14
NC(=O)c1ccc(OCCCN2CC3CCCC3C2)cc1 (configuration not stated),NF-kB SEAP reporter activity,RAW-Dual [1]; [3],0.844
same,NF-kB SEAP reporter activity,RAW-Dual [1]; [7],1.05
N=C(N)c1ccc(OCCCCCOc2ccc(C(=N)N)cc2)cc1.O=S(=O)(O)CCO.O=S(=O)(O)CCO (library stock concentration (final ~1000-fold dilution): 10 mM),NF-kB SEAP reporter activity,RAW-Dual [2]; agonist: LPS (TLR4) 0.1 ug/mL,3.88
same,NF-kB SEAP reporter activity,RAW-Dual [2]; [4],1.22
same,NF-kB SEAP reporter activity,RAW-Dual [2]; [5],0.758
same,NF-kB SEAP reporter activity,RAW-Dual [2]; [6],1.06
COCCc1ccc(OCC(O)CNC(C)C)cc1.COCCc1ccc(OCC(O)CNC(C)C)cc1.O=C(O)CCC(=O)O (configuration not stated) (library stock concentration (final ~1000-fold dilution): 10 mM),NF-kB SEAP reporter activity,RAW-Dual [2]; agonist: LPS (TLR4) 0.1 ug/mL,1.32
same,NF-kB SEAP reporter activity,RAW-Dual [2]; [4],0.801
same,NF-kB SEAP reporter activity,RAW-Dual [2]; [5],0.839
same,NF-kB SEAP reporter activity,RAW-Dual [2]; [6],0.868
COCCc1ccc(OCC(O)CNC(C)C)cc1.COCCc1ccc(OCC(O)CNC(C)C)cc1.O=C(O)CCC(=O)O (configuration not stated),NF-kB SEAP reporter activity,RAW-Dual [1]; [7],1.03
